# PubChem BioAssay
# Where “and” joins values, the source holds several entries; their conditions need not be identical. Equal values may be shown once. Calls of active or inactive are those of the source. Cut-off read from the data, not from the text of the source, unless noted: active = inhibition above about 80%; inactive = the rest.
# Experiments:
# [1] = viability rescue of complex I mutant cybrids, primary screen, cell-based, galactose medium, ATP luminescence (AID 1645843;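 active = z-score of at least 1.8 in each of two replicates, scored against plate mean and spread of sample wells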;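 note: positive z means more ATP and so rescue of galactose-driven cybrid death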); settings: complex I mutant cybrid cells, 72 h, stronger effect = higher value
# [2] = LFS_MB_P medulloblastoma growth inhibition, cell-based, chromothripsis tumors, cisplatin or BGB combos (AID 1671449); settings: LFS_MB_P medulloblastoma cells;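 note: cells exposed for 96 hours; 0% = vehicle DMSO and 100% = killing by high DMSO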
# [3] = HDN33 neuroblastoma growth inhibition, cell-based, chromothripsis tumors, cisplatin or BGB combos (AID 1671450); settings: HDN33 neuroblastoma cells, stronger effect = higher value;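 note: cells exposed to compound for four days; 0% = vehicle DMSO and 100% = cell killing by high DMSO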
# [4] = ICB984 medulloblastoma cell growth inhibition, synergistic combos for chromothripsis tumors, cisplatin or BGB combos (AID 1671451; call rule not given here;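 note: cells exposed for 96 hours before readout; 0% = vehicle DMSO and 100% = killing by high DMSO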); settings: ICB984 medulloblastoma cells, drug combinations, stronger effect = higher value
# [5] = LFS_MB_1R medulloblastoma cell growth inhibition, synergistic combos for chromothripsis tumors, cisplatin or BGB combos (AID 1671452); settings: LFS_MB_1R medulloblastoma cells, stronger effect = higher value;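 note: cells exposed for 96 hours before readout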
# [6] = HTB85 osteosarcoma cell growth inhibition, synergistic combos for chromothripsis tumors, BGB or cisplatin IC20 combos (AID 1671453); settings: HTB85 osteosarcoma cells, drug combinations, stronger effect = higher value;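 note: cells exposed for 96 hours before readout; 0% = vehicle DMSO and 100% = high DMSO killing control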
# [7] = CRL2098 osteosarcoma cell growth inhibition, synergistic combos for chromothripsis tumors, BGB or cisplatin IC20 combos (AID 1671454); settings: CRL2098 osteosarcoma cells, drug combinations, stronger effect = higher value;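 note: cells exposed for 96 h before readout; 0% = vehicle DMSO and 100% = killing by high DMSO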
# [8] = HD-MB03 medulloblastoma cell growth inhibition, synergistic combos for chromothripsis tumors, BGB or cisplatin IC20 combos (AID 1671455; in the data active = inhibition above about 83%;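 note: 0% = vehicle DMSO and 100% = high DMSO as cytotoxic control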); settings: HD-MB03 medulloblastoma cells, stronger effect = higher value
# [9] = UWB1.289 ovarian carcinoma cell growth inhibition, synergistic combos for chromothripsis tumors, BGB or cisplatin combos (AID 1671456); settings: UWB1.289 ovarian carcinoma cells, stronger effect = higher value;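 note: cells exposed to compound for four days; 0% = vehicle DMSO and 100% = killing by high DMSO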
# [10] = LFS_MB_2R medulloblastoma cell growth inhibition, synergistic combos for chromothripsis tumors, cisplatin combos (AID 1671457); settings: LFS_MB_2R medulloblastoma cells, stronger effect = higher value;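 note: cells exposed to compound for four days before readout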
# [11] = MDA-MB-436 breast carcinoma cell growth inhibition, synergistic combos for chromothripsis tumors, BGB or cisplatin combos (AID 1671458; call rule not given here;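 note: cells exposed for 96 hours; 0% = vehicle DMSO and 100% = killing by high DMSO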); settings: MDA-MB-436 breast carcinoma growth inhibition, drug combinations, stronger effect = higher value
# [12] = UWB1.289_BRCA1 ovarian cancer growth, cell-based, BGB or cisplatin combinations (AID 1671459); settings: UWB1.289 BRCA1 ovarian carcinoma, drug combinations, stronger effect = higher value
# [13] = human astrocyte viability loss, single and combined drugs, cytotoxicity control for chromothriptic childhood tumor combination screen, cell-based, BGB or cisplatin IC20 combos (AID 1671460); settings: Human astrocytes, drug combinations, stronger effect = higher value;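 note: cells exposed to compounds for 96 hours before viability readout; 0% = vehicle and 100% = killing control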
# [14] = growth inhibition of BT084 medulloblastoma cells, cell-based, ICGC_MB145, cisplatin and BGB IC40 combos (AID 1671461); settings: drug combinations, stronger effect = higher value;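 note: cells exposed to drugs for 96 hours; 0% = vehicle DMSO and 100% = high DMSO full killing control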
# [15] = growth inhibition of RCMB18 medulloblastoma cells, cell-based, cisplatin and BGB IC40 combos (AID 1671462); settings: stronger effect = higher value;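 note: cells exposed to compound for four days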
# [16] = growth inhibition of CRL1545 osteosarcoma cells, cell-based, cisplatin and BGB IC20 combos (AID 1671464); settings: stronger effect = higher value;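 note: cells exposed to compound for 96 hours before readout; 0% = vehicle DMSO and 100% = high DMSO killing control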
# [17] = measured here: combination with BGB IC40, at 0.05 µM
# [18] = measured here: with BGB IC20 combination, at 0.5 µM
# [19] = measured here: with cisplatin IC20 combination, at 0.5 µM
# [20] = measured here: combination with cisplatin, at 0.5 µM
# [21] = measured here: combination with cisplatin, at 5 µM
smiles,measurement,setting,value
Cc1nsc(NC(=O)N2CCCC2C)n1 (stereo unspecified),z-score,[1],-0.04 (inactive)
CC(CCCC(C)(C)O)NC/C=C/c1ccc(F)cc1 (stereo unspecified),z-score,[1],-0.51 (inactive)
Cc1cc(-c2ccccc2C(F)(F)F)nc(N)n1,z-score,[1],-0.545 (inactive)
CCCCNNC(=O)c1ccc(Br)cc1,inhibition,"[2]; at 0.5 µM, stronger effect = higher value",-28.6% (inactive) and -13.6% (inactive)
same,inhibition,"[2]; measured here: combination with BGB IC20, at 0.005 µM",-3.01% and -23.3%
same,inhibition,"[2]; measured here: combination with BGB IC40, at 0.005 µM",-22.6% and -43.3%
same,inhibition,[2]; [17],-0.924% and -28%
same,inhibition,"[2]; measured here: combination with cisplatin, at 0.5 µM, stronger effect = higher value",-32% and -11.5%
same,inhibition,"[2]; measured here: combination with cisplatin, at 5 µM, stronger effect = higher value",-36.2% and 31.8%
same,inhibition,"[3]; BGB combo, at 5 µM",-6.55% and 1.44%
same,inhibition,[3]; at 0.5 µM,0.02% (inactive) and -19.7% (inactive)
same,inhibition,"[3]; cisplatin combo, at 5 µM",13.1% and 50.6%
same,inhibition,[3]; [18],3.17% and -28.2%
same,inhibition,[3]; [19],-1.75% and -2.85%
same,inhibition,"[3]; single agent, at 5 µM",4.48% and -2.92%
same,inhibition,"[4]; BGB IC20 combo, at 0.005 µM",-0.717% and -27.2%
same,inhibition,"[4]; BGB IC40 combo, at 0.005 µM",-41.6% and -37.1%
same,inhibition,"[4]; BGB IC40 combo, at 0.05 µM",-16% and 7.68%
same,inhibition,[4]; at 0.5 µM,-18.8% (inactive) and -23.4% (inactive)
same,inhibition,"[4]; cisplatin combo, at 0.05 µM",-20.6% and 3.05%
same,inhibition,"[4]; cisplatin combo, at 0.5 µM",-33.8% and -35%
same,inhibition,"[4]; cisplatin combo, at 5 µM",-37.9% and -23%
same,inhibition,"[4]; measured here: 5 uM single agent, at 5 µM",-7.59% and -16.8%
same,inhibition,[5]; at 0.5 µM,-6.14% (inactive) and -24.9% (inactive)
same,inhibition,[5]; [17],-4.43% and -39.3%
same,inhibition,[5]; [20],15.7% and -27.4%
same,inhibition,[5]; [21],-45.3% and 33.7%
same,inhibition,[6]; at 0.5 µM,-6.38% (inactive) and -12% (inactive)
same,inhibition,"[6]; measured here: with BGB IC20, at 0.5 µM",-9.67% and -6.58%
same,inhibition,"[6]; measured here: with BGB IC20, at 5 µM",-16.5% and 39.7%
same,inhibition,"[6]; measured here: with cisplatin IC20, at 0.5 µM",-16.9% and -17.5%
same,inhibition,"[6]; measured here: with cisplatin IC20, at 5 µM",-4.96% and 37.1%
same,inhibition,"[6]; single agent, at 5 µM",0.402% and 2.14%
same,inhibition,[7]; at 0.5 µM,-42.1% (inactive) and -78.1% (inactive)
same,inhibition,"[7]; measured here: combination with BGB at IC20, at 0.5 µM",-11% and -84.3%
same,inhibition,"[7]; measured here: combination with cisplatin at IC20, at 0.5 µM",-47% and -80.1%
same,inhibition,[8]; at 0.5 µM,-7.76% (inactive) and -11.7% (inactive)
same,inhibition,"[8]; measured here: combo with BGB at IC20, at 0.5 µM",-11.6% and -15%
same,inhibition,"[8]; measured here: combo with cisplatin at IC20, at 0.5 µM",-8.41% and -15%
same,inhibition,[9]; at 0.5 µM,-8.32% (inactive) and -3.86% (inactive)
same,inhibition,"[9]; measured here: inhibition with BGB combination, at 0.05 µM",-23.9% and -19.8%
same,inhibition,"[9]; measured here: inhibition with cisplatin combination, at 0.05 µM",-10.7% and -18.7%
same,inhibition,[10]; at 0.5 µM,-9.05% (inactive) and -20.7% (inactive)
same,inhibition,[10]; [20],-22% and -6.47%
same,inhibition,[10]; [21],-14.2% and 13.9%
same,inhibition,[11]; at 0.5 µM,-12.3% (inactive) and -16% (inactive)
same,inhibition,"[11]; measured here: BGB combination, at 0.5 µM",-20.8% and -8.47%
same,inhibition,"[11]; measured here: BGB combination, at 5 µM",-14.9% and -12.9%
same,inhibition,"[11]; measured here: cisplatin combination, at 0.5 µM",-6.74% and -30.9%
same,inhibition,"[11]; measured here: cisplatin combination, at 5 µM",-0.941% and -3.8%
same,inhibition,"[12]; BGB combination, concentration series, at 5 µM",6.4% and 33.8%
same,inhibition,[12]; at 0.5 µM,-7.63% (inactive) and -13.8% (inactive)
same,inhibition,"[12]; cisplatin combination, concentration series, at 5 µM",26% and 52.3%
same,inhibition,[13]; at 0.5 µM,8.76% (inactive) and -0.16% (inactive)
same,inhibition,"[13]; measured here: combo with BGB IC20, at 0.5 µM",10.6% and 7.19%
same,inhibition,"[13]; measured here: combo with cisplatin IC20, at 0.5 µM",16.8% and 11.7%
same,inhibition,[14]; at 0.5 µM,-6.87% (inactive) and -6.41% (inactive)
same,inhibition,"[14]; cisplatin combination, at 0.5 µM",-5.88% and 9.41%
same,inhibition,"[14]; cisplatin combination, at 5 µM",5.88% and 9.57%
same,inhibition,"[14]; measured here: BGB IC40 combination 0.05 uM, at 0.05 µM",-2.71% and -30.8%
same,inhibition,"[14]; single agent, at 5 µM",3.58% and 5.96%
same,inhibition,[15]; at 0.5 µM,-14.6% (inactive) and -4.43% (inactive)
same,inhibition,"[15]; cisplatin combo, at 5 µM",-8.38% and 43.4%
same,inhibition,"[15]; measured here: BGB IC40 combination, at 0.05 µM",-7.86% and -8.38%
same,inhibition,[15]; [20],-0.38% and 8.6%
same,inhibition,"[15]; single agent, at 5 µM",-15.8% and 24%
same,inhibition,[16]; at 0.5 µM,-8.18% (inactive) and -0.65% (inactive)
same,inhibition,[16]; [18],-10.3% and -18.8%
same,inhibition,[16]; [19],-7.12% and 6.96%
same,inhibition,"[16]; single agent, at 0.05 µM",-17.3% and -29.7%
same,inhibition,"[16]; single agent, at 5 µM",-21.8% and -15.7%
